Rab9 promoter act = Rab9 promoter activation; Huh7 Rab9 promoter-luciferase reporter, luminescence, 24 h; Potency, µM (top dose mostly 9.22 µM), for inactives: at the top dose activation, negative = inhibition, actives largely listed as activators; hit rate 2.8% among 320,000; AID 485297; also: % of control where 0% means no effect; nearly all actives have a fitted effect of over 60% in size
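Quantitative HTS format; Huh7 Rab9-luciferase reporter cells (1500/well) receive compound 2 h post-plating, incubate 24 h at 37 °C, then get luciferase reagent for 10 min before luminescence reading.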
NPC1 prom act = activates the NPC1 promoter | Huh7 NPC1 promoter luciferase reporter, 24 h | Potency, µM (top dose mostly 9.22 µM), for the others: at the top dose activation, hits mostly activators | hit rate 2.4% among 320,000; also: % of control where 0% means no effect; nearly all actives have a fitted effect of over 60% in size
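Huh7 reporter cells (NPC1 promoter driving luciferase) are dosed with compound for 24 h at 37 °C, 5% CO2; luciferase detection reagent is then added and luminescence measured after 10 min at ambient temperature.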
FLuc counter = firefly luciferase modulation, counter-screen for miR-21 project; purified FLuc, Km substrates, luminescence inhibition; Potency, µM (doses to about 57.5 µM), without a hit: top-dose activity change, negative = inhibition, actives largely listed as inhibitors; hit rate 6.9% among 360,000; AID 588342;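 also: plate controls were vehicle for no effect and reference inhibitor for full effect; nearly all actives have a fitted effect of over 55% in size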
Target sequence (P08659 whole entry, looked up): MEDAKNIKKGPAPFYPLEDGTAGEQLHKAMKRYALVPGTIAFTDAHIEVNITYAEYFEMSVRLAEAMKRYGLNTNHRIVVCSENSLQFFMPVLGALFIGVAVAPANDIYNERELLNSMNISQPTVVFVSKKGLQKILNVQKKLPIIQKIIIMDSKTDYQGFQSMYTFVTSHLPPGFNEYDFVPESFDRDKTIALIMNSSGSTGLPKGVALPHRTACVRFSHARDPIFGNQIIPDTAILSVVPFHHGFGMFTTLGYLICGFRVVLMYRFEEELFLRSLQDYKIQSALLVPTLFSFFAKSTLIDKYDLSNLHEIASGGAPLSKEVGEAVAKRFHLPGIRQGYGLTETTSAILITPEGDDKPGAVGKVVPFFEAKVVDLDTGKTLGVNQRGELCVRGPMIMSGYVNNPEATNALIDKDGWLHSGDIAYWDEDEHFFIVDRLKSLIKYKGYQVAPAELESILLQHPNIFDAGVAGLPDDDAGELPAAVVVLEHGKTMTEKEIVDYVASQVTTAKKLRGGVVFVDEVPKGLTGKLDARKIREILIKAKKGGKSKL
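Purified P. pyralis luciferase, 10 nM final, with Km-level 10 uM D-luciferin and 10 uM ATP in 50 mM Tris acetate pH 7.5, 10 mM Mg acetate, 0.01% Tween-20, 0.05% BSA; 6-point qHTS titration about 60 µM downward; luminescence read.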
SMN2 splice up = SMN2 splice variant enhancement | HEK293 SMN2-luciferase splicing reporter, luminescence, 30-36 h | Potency, µM (series often up to 46.1 µM), inactives show at the highest dose activity change, positive = activation, usual class: activators | hit rate 2.8% among 210,000; also: % of control where 0% means no effect; nearly all actives have a fitted effect of over 55% in size
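qHTS luciferase splicing reporter: luminescence rises when SMN2 exon 7 is included in transfected HEK293 cells. Compound exposure lasted 30-36 h at 37C, with 4.5 mM final sodium butyrate as control, followed by a ONE-Glo read.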
ELG1 genotoxic = genotoxicity induction in ELG1-luciferase HEK293T cells | Potency, µM (doses to about 46 µM), inactives show at the top dose activity change, positive = activation, hits mostly activators | AID 504466 | hit rate 1.3% among 330,000 | HEK293T ELG1-luciferase reporter, luminescence, 16 h; also: % of control where 0% means no effect; nearly all actives have a fitted effect of over 60% in size
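ELG1-luciferase HEK293T cells, 2,000/well; compound pinned in; 16 hr, 37 °C, 5% CO2; ONE-Glo, 30 min RT; luminescence on CCD imager.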
Active calls of the source: *; ? = inconclusive; nt = not tested or not shown; ! = not active in a repeat. Rows were chosen to be rich in hits. Some 7.5% of all compounds tested hit in one or more screens of this group. Calls follow the shape of the dose curve; as a rule, active = well fitted curve in the direction sought with a large enough effect; inconclusive = small, poorly fitted or top-dose-only effect, or another doubt; inactive = no such curve, though single readings can be large; an effect the other way counts as inactive or inconclusive. Potency is read from the fitted curve at half-maximal effect.

SMILES | Rab9 promoter act | NPC1 prom act | FLuc counter | SMN2 splice up | ELG1 genotoxic
CCOc1ccc(NC(=O)c2c(Nc3ccccc3C)sc(C(=O)c3ccccc3)c2N)cc1 | nt | nt | -3% | nt | nt
COc1ccccc1C(=O)NN1C(=O)/C(=C/c2cccn2C)SC1=S | 0% | 7% | ? | nt | 0%
COc1ccccc1-c1noc(CCC(=O)Nc2cc(C(F)(F)F)ccc2Cl)n1 | 8% | 1% | 19µM* | -38% | -16%
CC(C)CC1NC(=O)N(CC(=O)N2CCCc3ccccc32)C1=O (configuration not stated) | 5% | 0% | 2% | -1% | 4%
O=C(NCCc1ccccc1)NC1CCCCC1 | 0.56µM* | 1.1µM* | 11µM* | 11µM* | ?
COc1ccc(N2CCN(C(=O)c3cc4cc(Cl)ccc4[nH]3)CC2)cc1 | 7% | -3% | -13% | nt | -3%
CCC(CC)C(=O)Nc1nnc(S(=O)(=O)N2c3ccccc3CC2C)s1 (configuration not stated) | 0% | -2% | 17µM*! | nt | -5%
CCc1c(O)nc(SCC(=O)Nc2ccccc2OC)n(-c2ccccc2C)c1=O | -1% | 0% | 3% | nt | -1%
Cc1cccc(CNC(=O)c2ccc3c(c2)N(C)C(=O)C2CCCCN32)c1 (configuration not stated) | nt | nt | -8% | nt | nt
O=C(COc1ccc(Cc2ccccc2)cc1)c1ccc(F)cc1 | 24% | 27% | 8.5µM* | 3% | 9%
NS(=O)(=O)c1cccc(NC(=O)c2cccc(-c3ccc(O)cc3)c2)c1 | -1% | 1% | 17µM* | nt | 1%
Cc1ccc(CNC(=O)CSc2ccc(-c3ccccn3)nn2)cc1 | -3% | 0% | -12% | 6% | -3%
CC(=O)Nc1ccc(C(=O)COC(=O)C2CC2C)c(F)c1 (configuration not stated) | 1.4µM* | 1.4µM* | 2.1µM* | nt | ?
CC(C)Oc1ccc(C(=O)NC(Cc2c[nH]c3ccccc23)C(=O)NN)cc1 (configuration not stated) | 3% | -3% | 12µM* | nt | 2%
Cc1ccc(C2Nc3ccccc3-c3nc4ccccc4n32)o1 (configuration not stated) | ? | ? | 11µM* | 11µM* | ?
CC(C)(C)c1ccc(/C=N/NC(=O)C2CCCC2)cc1 | ? | ? | 19µM* | nt | ?
COc1cccc(C(c2c(NC(=O)c3ccco3)sc(C)c2C)N2CCOCC2)c1 (configuration not stated) | 5% | -3% | -11% | nt | 7%
O=C(COc1ccc(Br)cc1CO)Nc1ccccc1 | 24% | ? | ? | -17% | 10%
CCc1ccc(Nc2ncccc2C#N)cc1 | 4% | 2% | ? | 8% | 7%
CN1C(=O)/C(=C\C=C2/CCCN2C)N(C)C1=S | ? | 25% | ? | ? | ?
Oc1c(C=Nc2cccc3cccnc23)sc2ccccc12 | -20% | -4% | 0.38µM* | -6% | 3.3µM*
Cn1ccc(C(=O)Nc2sc3c(c2C(N)=O)CCCCC3)n1 | 0.5µM* | 1µM* | 0.6µM* | nt | 0.46µM*
O=[N+]([O-])c1ccccc1NCCOc1ccccc1 | ? | ? | 9.5µM* | ? | ?
COc1ccc(C(=O)Nc2ccc3ccccc3n2)cc1OC | 2.8µM* | 2.8µM* | 13µM* | nt | ?
CCc1nnc(NC(=O)c2cc(-c3ccccc3)nn2-c2ccccc2)s1 | 0% | 0% | -2% | -18% | -6%
SMILES | Rab9 promoter act | NPC1 prom act | FLuc counter | SMN2 splice up | ELG1 genotoxic
Cc1nnc(NC(=O)c2ccc3ccccc3c2)s1 | 1.4µM* | 1.8µM* | 11µM* | nt | 4.6µM*
C(=N\Nc1ccccc1)/c1ccc(N2CCOCC2)cc1 | 2.8µM* | 3.2µM* | 7.6µM* | 18µM* | ?
Cc1ccc(C)c(-c2nnc(NC(=O)c3ccco3)o2)c1 | -2% | 0% | 15µM* | nt | -7%
Cc1ccccc1-c1ccc(C(=O)NCc2ccccc2)o1 | 5% | 9% | 27µM* | 16% | 11%
N#CCc1ccc(NC(=O)Nc2cccc(Cl)c2)cc1 | 29% | ? | 17µM* | -14% | 5%
COC(=O)c1ccccc1NC(=O)C1CCCCC1C(=O)O (configuration not stated) | -2% | -5% | 2% | -15% | -12%
CN(CC(=O)Nc1ccccc1Cl)CC(=O)N1CCc2ccccc21 | -3% | -2% | 0% | nt | -1%
Cc1ccc(C(=O)Nc2sc3c(c2C(=O)NCc2ccco2)CCCC3)cc1 | 1% | -3% | -18% | 12% | 13%
Cc1ccc(C)c(C(=O)COC(=O)c2ccccc2N2C(=O)C3C4CCC(C4)C3C2=O)c1 (configuration not stated) | 6% | 14% | 7.6µM* | -7% | -6%
CNc1oc(-c2ccc(Cl)cc2)nc1C#N | ? | ? | 11µM* | 13% | ?
CN(C)/C=C(/C#N)C(=O)c1cccc(Oc2ccc(C(C)(C)C)cc2)c1 | -3% | 0% | 15µM* | -23% | -1%
CCn1c(O)c(N=Nc2ccc3ccccc3n2)c2ccccc21 | 1.1µM* | 3.2µM* | 3µM* | nt | 5.8µM*
CC(Cc1cccs1)NC(=O)Nc1ccc(Cl)c(Cl)c1 (configuration not stated) | ? | ? | 21µM* | 6% | 2%
O=C(Cn1c(=O)n(CC2CCCO2)c(=O)c2ccccc21)N1CCN(c2ccccc2)CC1 (configuration not stated) | 2% | 2% | 1% | 25% | -8%
Cc1noc(NS(=O)(=O)c2ccc(NC(=O)C(C)C)cc2)c1C | 6% | 1% | -2% | nt | -5%
CC1(C)CC(=O)C=C(c2ccc(-c3ccccc3)cc2)C1 | ? | 2.8µM* | ? | nt | ?
O=C1Nc2ccccc2S/C1=C/Nc1cccc(Cl)c1 | 4.5µM* | ? | 8.5µM* | -3% | ?
COc1ccc(CCNC(=O)c2cnccn2)cc1 | -7% | 3% | -13% | -11% | 14%
CC(=O)c1ccc(NC(=O)c2cc(Cl)sc2Cl)cc1 | 2.2µM* | 2.8µM* | 15µM* | 13µM* | ?
C/C(=N/NC(=O)OC(C)(C)C)c1ccco1 | 2.5µM* | ? | 19µM* | 14µM* | ?
CN(C)Cc1c(O)ccc2cc(-c3nc4ccccc4n3C)c(=O)oc12 | 16% | 28% | 4% | nt | ?
CCOC(=O)C1(Cc2ccccc2Cl)CCN(S(=O)(=O)N(C)C)CC1 | -6% | -1% | 3% | nt | -4%
Oc1[nH]c2ccc(Br)cc2c1N=Nc1ccc(F)cc1 | -1% | 6% | 2% | nt | 3%
Cc1ccc(CNC(=O)Cc2noc3ccccc23)cc1 | 1.8µM* | 0.89µM* | 6.7µM* | nt | ?
CC(C)NC(=S)N/N=C/c1ccc(N2CCOCC2)cc1 | 0% | 12% | -2% | 14% | 8%
CC(=O)Nc1cc(-c2nc3cc(Cl)ccc3o2)ccc1C | nt | nt | -18% | nt | nt
Cc1ccc(NC(=O)CCn2cnc3cc(C)c(C)cc32)cc1 | -1% | -1% | -11% | -5% | -2%
CC1=CCC2C(=O)N(c3ccc(S(N)(=O)=O)cc3)C(=O)C2C1 (configuration not stated) | 1% | -3% | 0% | nt | 0%
O=C(Nc1ccc(F)cc1)NC1CCN(Cc2ccccc2)CC1 | -7% | -6% | 4% | -6% | -7%
COc1ccccc1CN1C(=S)SC(C)(C)C1NO (configuration not stated) | -9% | -2% | 8% | -9% | -1%
